Experimental data published in PubChem BioAssay (NCI).
This is part of a sample that, as a whole, favours compounds with a hit. Of some 83,000 tested, about 20% had one in any assay.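 Single-dose data. Exposure time 48 hours. Values below 10 considered active.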 Values without a mark were called inactive. Active and inactive are the calls of the source.

Legend:
Test in all cases: NCI-60 one-dose screen, 48 h (100 = growth as untreated, 0 = no growth, -100 = all killed)
Conditions in all cases: 10 µM unless noted
DU-145 prostate = test system: DU-145 prostate
K-562 leukemia = test system: K-562 leukemia
MALME-3M melanoma = test system: MALME-3M melanoma
MDA-MB-231 breast = test system: MDA-MB-231 breast
RXF 393 renal = test system: RXF 393 renal
SF-268 CNS = test system: SF-268 CNS
SF-295 CNS = test system: SF-295 CNS
SF-539 CNS = test system: SF-539 CNS
UACC-257 melanoma = test system: UACC-257 melanoma
M14 melanoma = test system: M14 melanoma

| Structure (SMILES) | growth (DU-145 prostate) | growth (K-562 leukemia) | growth (MALME-3M melanoma) | growth (MDA-MB-231 breast) | growth (RXF 393 renal) | growth (SF-268 CNS) | growth (SF-295 CNS) | growth (SF-539 CNS) | growth (UACC-257 melanoma) | growth (M14 melanoma) |
| --- | --- | --- | --- | --- | --- | --- | --- | --- | --- | --- |
| Cc1ccc(C(=O)Nc2cccc(C#Cc3cccc4[nH]nc(N)c34)c2)cc1C(F)(F)F | 78.4% | 6.95% (active) | 6.04% (active) | 55.4% | 41.2% | 60.8% | 78.1% | 8.47% (active) | 68% | 21.6% |
| NC1=Nc2cc(OCCCCN3Cc4ccccc4C3)c(OCC3CC3)cc2C12CCCC2 | 65% | 2.5% (active) | -88.5% (active) | 19.3% | 30.2% | 56.1% | 61.7% | -8.18% (active) | -83.2% (active) | -89.7% (active) |
| O=c1ccc(=O)n(-c2nc(-c3ccc([N+](=O)[O-])cc3)cs2)[nH]1 | 97.7% | 95.2% | 114% | 105% | 88.4% | 95% | 98.1% | 97.3% | 102% | 101% |
| COc1cc(-c2nc3sccn3c2-c2ccnc(NCCNS(=O)(=O)c3ccc(Cl)cc3)n2)ccc1F | 32.3% | 13.6% | 31.3% | 69% | 33.2% | 30.6% | 40.5% | 80% | 45.1% | 21.5% |
| C=C1C(=O)O[C@H]2[C@H]1CC/C(CNC(=O)c1c[nH]c3ccc(F)cc13)=C\CC[C@@]1(C)O[C@@H]21 | -58.5% (active) | -19.3% (active) | -2.58% (active) | 11.7% | -84.9% (active) | 42.8% | 67.7% | -42.6% (active) | -68.4% (active) | -26.1% (active) |
| C#Cc1cccc(Nc2nc(C)nc3cc(NC(=O)CCl)ccc23)c1 | -95.8% (active) | 0.173% (active) | -77.6% (active) | -73.1% (active) | -87.2% (active) | -67.2% (active) | -79.7% (active) | -92.8% (active) | -60.9% (active) | -27.5% (active) |
| CCOC(=O)C#Cc1c(C(=O)OCC)nnn1Cc1ccc(C(F)(F)F)cc1 | 60.5% | 3.87% (active) | 74.4% | 88.1% | -7.11% (active) | 86.6% | 94.8% | 43.3% | 74.2% | 30.5% |
| CN(CCCNC(=O)CCOCCOCCOCCNC(=O)Cc1ccc2ccc3cccc4ccc1c2c34)CCCNc1cc(-c2ccc3ccccc3c2)nc2ccccc12 | -95.8% (active) | -88.3% (active) | -69.6% (active) | -70.7% (active) | -37.7% (active) | -82.9% (active) | -71.1% (active) | -98.6% (active) | -70% (active) | -89.7% (active) |
| CC[N+]1(CC)CC[N+]2(CCCC(C)CC2)CC1 (stereo not given) | 111% | 107% | 97.6% | 106% | 113% | 108% | 98.8% | 99.2% | 98.2% | 106% |
| C=Cc1cnc(Nc2ccc(OC)cc2)nc1NCCCNC(=O)C1CCC1 | 46.3% | 34.3% | 52.5% | -6.62% (active) | -1.29% (active) | 28.5% | 59.6% | 22% | 70.5% | 46.8% |
| O=C1/C(=C\c2ccccn2)c2ccccc2N1c1c(Cl)cccc1Cl | -0.0912% (active) | 9.42% (active) | 67.3% | 15.7% | -35.2% (active) | 7.81% (active) | 12.3% | 1.27% (active) | 59.3% | -43.6% (active) |
| COc1ccccc1N(C(C)=O)C1=C(Cl)C(=O)c2ccccc2C1=O | 38.1% | -13.2% (active) | 43.3% | 10.5% | -29.1% (active) | 30.1% | -36% (active) | -30.9% (active) | -7.02% (active) | 11.7% |
| Nc1nc(N)c2c(n1)NC(c1cccc(Nc3ccnc4cc(C(F)(F)F)ccc34)c1)CC(c1ccccc1)=N2 (stereo not given) | 71.9% | 13.5% | 67% | 58.5% | 44.9% | 52.3% | 50.1% | 77.1% | 69% | 30.2% |
| Cc1[nH]c(C2CC(c3ccc(C(F)(F)F)c(F)c3)=NN2c2ccccc2)c(C)c1C(=O)NCC(F)(F)F (stereo not given) | 94.7% | 76% | 79.7% | 88.8% | 80.8% | 84.7% | 87.1% | 94.4% | 97.6% | 94.8% |
| Ic1ccccc1I | 116% | 103% | 131% | 111% | 100% | 111% | 106% | 104% | 88.3% | 94.3% |
| CC(C)=CCNc1ncnc2c1ncn2C1OC(CO)C(O)C1O (stereo not given) | -89.4% [1 mM] (active) | 7.4% [1 mM] (active) | 32.4% [1 mM] | -54.7% [1 mM] (active) | -71.2% [1 mM] (active) | 4.72% [1 mM] (active) | -24.2% [1 mM] (active) | -41.8% [1 mM] (active) | 92.7% [1 mM] | 26.9% [1 mM] |
| CCNC(=O)Oc1ccc(/C(=C(/CC)Cc2ccccc2)c2ccc(OCCN3CCCC3)cc2)cc1 | 104% | 64.7% | 107% | 80.1% | 94.6% | 92.9% | 102% | 97.2% | 90.1% | 93.1% |
| CCOc1cccc(/C=N/NC(=O)c2cccc(Nc3ccnc(C(F)(F)F)c3)c2)c1O | 19.2% | 28.7% | 30.9% | 45% | 47.4% | 26.7% | 30.3% | 14.8% | 37.3% | -6.87% (active) |
| CCNc1ccc(-c2nc3ccccc3n3cccc23)cc1 | 86.7% | 67.6% | 92.2% | 55.8% | 87.7% | 83.9% | 69% | 93.5% | 84.9% | 77.9% |
| Cc1cc(Nc2ccc(C(=O)N3CCCC3)cc2)nc(NCCCNc2ccnc3cc(Cl)ccc23)n1 | 91.5% | 33.9% | 54.8% | 48.3% | 101% | 67.8% | 103% | 65% | 105% | 82.5% |
| NC(N)=NS(=O)(=O)c1ccc(NC2=C(I)C(=O)c3ncccc3C2=O)cc1 | 105% | 94.2% | 103% | 92.7% | 108% | 90.5% | 103% | 97.4% | 97.1% | 111% |
| COc1cc(Cl)c(C)cc1NC(=O)c1cc2ccccc2cc1O | 26.4% | 14.5% | -8.31% (active) | -23.8% (active) | 11.7% | 24% | -15.1% (active) | 22.1% | -1.4% (active) | 24.1% |
| CCN1C(=O)N(CC)C2C1NN=c1s/c(=C\c3ccc(C(F)(F)F)cc3)c(=O)n12 (stereo not given) | 6.72% (active) | 7.4% (active) | 49.5% | 9% (active) | 24.1% | 53.5% | 14.1% | -21.6% (active) | 48.9% | 6.9% (active) |
| C/C(=N\O)[C@@H]1CC[C@]2(CO)CC[C@]3(C)[C@H](CC[C@@H]4[C@@]5(C)CCCNC(C)(C)[C@@H]5CC[C@]43C)[C@@H]12 | 95% | 2.56% (active) | 95.4% | 90.9% | 80.8% | 84.7% | 92.5% | 93.3% | 97.6% | 87% |
| CCOC(=O)c1[nH]c2c(c1C)-c1[nH]c(=O)c(S(=O)(=O)c3ccccc3)cc1SC2 | 15.4% [100 µM] | 49.8% [100 µM] | 4.32% [100 µM] (active) | 25.6% [100 µM] | -5.27% [100 µM] (active) | 21.8% [100 µM] | 8.44% [100 µM] (active) | 30% [100 µM] | 66.8% [100 µM] | 51.8% [100 µM] |
| CCn1c(-c2cc3c([nH]c4ccccc43)c(-c3cccc(O)c3)n2)n[nH]c1=S | 62.3% | 14.3% | 51% | 46.9% | 8.59% (active) | 48.3% | 36.8% | 30% | 41% | 18.1% |
